# Data published in PubChem BioAssay AID686971 (National Center for Advancing Translational Sciences (NCATS), 2013).
# In all, about 360,000 compounds went through this assay and about 7,500 (2.1%) were called active. Another 8% or so got no clear call; they are omitted. The sample as a whole holds a higher share of actives than the screen did. Values without a mark were called inactive. The call rests on the fitted dose curve; in most records, active means well fitted cell-killing curve with a large enough effect; inconclusive means small, poorly fitted or top-dose-only effect, or effect the other way, or another doubt; inactive means no such curve, though single readings can be large or run the other way.
# Experiment: qHTS for induction of synthetic lethality in tumor cells producing 2HG: qHTS for the HT-1080-IDH1KD cell line
# Conditions: HT-1080 IDH1 knockdown viability, ATP luminescence, 48 h; series mostly up to 46.1 µM; activity, negative = toxicity: at the top concentration
# Text: Unbiased genomic sequencing for 22 glioma genomes found recurrent mutation of IDH1 on chromosome 2q33, a gene encoding the cytosolic isoform of IIDH1 associated with the tri-carboxylic acid cycle (TCA) that catalyzes the oxidative decarboxylation of isocitrate, yielding alpha-ketoglutarate and CO2 via NADP+ to NADPH conversion. Subsequent studies confirmed the recurrent IDH mutations in up to 70% of secondary gliomas and in 10% of AML cases. In addition, the somatic mutation of cancer-associated IDH1 is a point mutation resulting in various amino-acid substituents at Arginine132 (IDH1 R132), a key residue found in the enzyme's active site that when mutated, results in the loss-of-function in metabolizing isocitrate but confers a gain-of-function to produce the oncometabolite 2-hydroxyglutarate (2HG). This in effect defines IDH1 as an oncogene and provides an extraordinary opportunity to discover chemical probes against mutant IDH1 that may translate into much needed new therapies for glioma and AML patients.
# This assay aims to perform a synthetic-lethal screen for chemical probes specific for 2HG-producing tumor cells using matched paired cell lines (1) HT-1080-NT fibrosarcoma cell line that overproduces 2HG and (2) HT-1080-IDH1KD cell line which has IDH1 expression knocked-down. Desirable compounds are toxic to the NT fibrosarcoma cell line but not to the IDH1KD cell line. The data in this AID corresponds to the results of the qHTS against the HT-1080 IDH1KD cell line.
# [1] Dang L, Jin S, Su SM. IDH mutations in glioma and acute myeloid leukemia. Trends of Mol Med. 2010; 16(9): 387-97.
# [2] Dang L et al. Cancer-associated IDH1 mutations produce 2-hydroxyglutarate. Nature. 2010; 465(7300):966.
# Molecular Libraries Probe Production Centers Network [MLPCN]
# NIH Chemical Genomics Center [NCGC]
# Assay Submitter (PI): Lenny Dang Ph.D., Agios Pharmaceuticals
# Suspensions of trypsinized HT-1080-IDH1KD cells were dispensed into white, tissue culture-treated, solid 1536-well plates at 5uL/well (750 cells/well final concentration) in RPMI medium supplemented with 5% FBS. Plates were incubated at 37 degrees C for 2 hours, after which 23 nL of compounds or DMSO were delivered to each well using a pin tool. Plates were then incubated at 37 degrees C for an additional 48 hours. CellTiter-Glo viability reagent (Promega) was dispensed into wells (2.5uL/well) and incubated at room temperature for 10 minutes. The plates were measured on a PerkinElmer ViewLux plate reader for luminescent signal (clear filter, 1 sec exp.). DMSO-treated control wells and media-only (no cells) control wells were used to normalize %Activity of identified toxic compounds; DMSO-treated wells corresponded to 0%Activity (100% viability), while media-only controls were used to normalize 100%Activity (0% viability). To minimize variability between cell lines, both HT-1080-NT and HT-1080-IDH1KD lines were dispensed and treated with identical compound series in single batches.
# Concentration-response curves were fitted to the signals arising from the resulting luminescence. The concentration-effect curves were then classified based on curve quality (r2), response magnitude and degree of measured activity, and compounds were subsequently categorized based on their curve class.
# Potency means the concentration at half of the fitted maximal effect.
Compound,"activity, negative = toxicity [%]",Potency
O=C(Nc1ccc(Br)cn1)c1ccc([N+](=O)[O-])o1,–,10.3 µM (active)
Cc1ccccc1NC(=O)Cc1nc(COC(=O)c2ccc(C(F)(F)F)cc2)cs1,3.99,–
O=C(Cn1c(NCCO)nc2ccccc21)c1ccc(Cl)cc1Cl,–,20.6 µM (active)
COC(=O)C[C@H]1C[C@@H]2c3cc(NC(=O)Nc4ccccc4)ccc3O[C@@H]2[C@@H](CO)O1,4.69,–
CC(OC(=O)c1ccc2ccccc2n1)C(=O)c1ccccc1 (stereo not drawn),-1.33,–
O=C(CCl)Nc1cccc(CP(=O)(c2ccccc2)c2ccccc2)c1,–,5.17 µM (active)
CCOC(=O)C1(C)CCCN(C(=O)c2ccc(N(C)C)cc2)C1 (stereo not drawn),8.71,–
Cc1ccc(S(=O)(=O)N2CC[C@H]3[C@@H](C2)C(=O)C[C@@H](c2ccccc2)N3S(=O)(=O)c2ccc(C)cc2)cc1,0.768,–
COc1ccc(C2Nc3ccc(NC(=O)COC(C)=O)cc3C(=O)N2Cc2ccccc2)cc1COc1ccc(NC(C)=O)cc1 (stereo not drawn),-21.2,–
CC1(C(=O)NS(=O)(=O)c2ccc(C#N)cc2)CCN1C(=O)CC1CCCC1 (stereo not drawn),11.5,–
COc1ccc(-c2nn(-c3ccccc3)cc2CN2CCCO2)c(F)c1,-0.913,–
Cc1ccc(S(=O)(=O)N[C@H](CO)C(C)C)cc1,26.3,–
COc1ccc(/C=C/c2noc(-c3ccccc3OC(C)=O)n2)cc1,10.9,–
CN1CCN(C(=O)c2ccc(NC(=O)c3ccc(Br)o3)cc2)CC1,1.04,–
COCCNc1nc(Nc2ccccc2Cl)c2sc(-c3ccccc3)cc2n1,-1.87,–
O=C(Cc1ccccc1)NCc1ccc(F)cc1,-2.39,–
CCc1nc2c(OCC(=O)C(C)(C)C)cccn2c1N(C)C(=O)c1ccccc1F,12.4,–
C=CCN1CCN(c2ccncc2S(=O)(=O)N2CCN(C)CC2)CC1,-2.02,–
COc1ccc(-c2c(C#N)cnc(C)c2C)c(O)c1OC,4.41,–
O=C(COC(=O)c1ccncc1)c1ccccc1,20.6,–
COC(=O)C1(C(=O)OC)C[C@H](c2ccccc2)N(Cc2ccccc2OC)[C@@H]1c1ccccc1,-10.5,–
Cc1onc(-c2ccccc2)c1-c1nnc(COC(=O)c2ccc(N(C)C)cc2)o1,-11.6,–
O=C(Nc1cccc(-c2cscn2)c1)C1CCN(Cc2ccsc2)CC1,-10.5,–
O=C(NNC(=O)C1CCCC1)c1ccc(F)cc1,14,–

Compound,"activity, negative = toxicity [%]",Potency
COc1ccccc1-c1n[nH]nc1C1=CC(=O)CC(C)(C)C1,1.75,–
COCC1CCCCN1C(=O)c1cc(COc2ccc(C)c(C)c2)on1 (stereo not drawn),-3.35,–
Cc1cccc(C=CC(=O)c2ccc(Cl)cc2)c1,-15.3,–
Cn1c(NCc2cccnc2)nc2cc(-c3ccc(F)cc3)sc2c1=O,0.818,–
CCN(CC)C(=O)C1=C(C)N(Cc2ccc(OC)cc2)C(=O)C(CC(=O)NCc2ccco2)C1 (stereo not drawn),-4.38,–
COc1cc2c(cc1OC)CN(C(=O)c1cc(=O)c3ccccc3o1)CC2,–,5.8 µM (active)
CCN1CCN(C(=O)CSc2ccc(C)cc2)CC1,3.16,–
O=C1NC[C@H](CCCCN2C[C@H](Cc3ccccc3)N(Cc3ccccc3)C(=O)C2=O)N(CCc2ccc(O)cc2)C1=O,5.18,–
Cc1ccc(-c2c(N)nc3ncccn23)cc1,9.85,–
Cc1onc(-c2ccccc2Cl)c1C(=O)OCc1nnc(-c2ccccc2)o1,-11,–
COc1ccc(/C=N/NC(=O)CNC(=O)c2ccc(S(=O)(=O)N3CCCC3)cc2)c(OC)c1,-1.07,–
N#CCSc1nc(-c2ccccc2)nc2ccc(F)cc12,-0.0349,–
CCOCCCn1c(NN)nc2ccccc2c1=O,4.05,–
CC(C)c1ccc2c(c1)c(SC(C)(C)C)c(CC(C)(C)C(=O)O)n2Cc1ccc(Cl)cc1,–,18.4 µM (active)
C[C@H]1CN([C@@H](C)CO)C(=O)CCCn2cc(nn2)CO[C@@H]1CN(C)S(=O)(=O)c1ccc(-c2ccccc2)cc1,3.42,–
Cc1oc2c(F)c(F)c(F)c(F)c2c1S(=O)(=O)Nc1cccc(C(F)(F)F)c1,–,18.4 µM (active)
O=C(Nc1ccc(F)cc1)Nc1nnc([C@H]2C[C@H](O)[C@@H](CO)O2)s1,-1.05,–
CN(C)c1ccc(Nc2c3c4c(cccc4n(C)c2=O)C(=O)c2ccccc2-3)cc1,–,4.61 µM (active)
Cc1nc(N2CCN(c3ccccn3)CC2)c2c(C)c(C(=O)Nc3ccc(F)cc3)sc2n1,1.24,–
CCOc1ccc(NC(=O)CSc2nnc3c(n2)[nH]c2ccc(S(=O)(=O)N4CCOCC4)cc23)cc1,23.2,–
CC(=O)Nc1cc(-c2ccc(N3CCN(C)CC3)cc2)cn2c(-c3cccc(C(=O)N(C)C)c3)cnc12,2.62,–
O=C(OC12CC3CC(CC(C3)C1)C2)c1ccc(NCc2cc(O)ccc2O)cc1,–,23.1 µM (active)
COc1cccc(C(=O)Nc2ccc(N3CCCC3)cc2)c1,–,18.4 µM (active)
O=S1(=O)CC(N2CCC(Cc3ccccc3)CC2)CN1Cc1ccccc1 (stereo not drawn),-9.53,–
